Measurements from PubChem BioAssay (NCATS).
Inconclusive results are not listed. For some assays here: Potency and affinity values are given separately. Calls of active or inactive are those of the source. Unless noted, no rule for the calls is given here.

How the values were obtained:
[1] = Ebola virus entry assay, green fluorescence channel
[2] = Ebola virus entry assay, blue channel fluorescence
[3] = Ebola virus entry assay, ratio channel
[4] = Ebola virus entry assay, green channel fluorescence
[5] = Ebola virus entry assay, reporter ratio channel; Channel type: primary
[6] = Ebola virus entry assay, blue channel (ratio component)
[7] = qHTS assay for measurement of the activity of small molecule inhibitors on Zika virus induced Caspase-3 activity in human iPSC derived neural progenitor cells (hNPCs) (AID 1224857; active = well fitted inhibition curve with a large enough effect; also: % of control where 0% means no effect; nearly all actives have a fitted effect of over 65% in size); settings: hNPCs ZIKV-induced caspase-3/7, Caspase-Glo luminescence, 6 h; series mostly up to 45.7 µM
In short: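 In medium with heparin 2 ug/ml and cyclopamine 2 uM, hNPCs (350 cells/well) received compound for one hour and then Zika virus at 2 FFU/cell; caspase activity was measured by Caspase-Glo 3/7 luminescence 6 h post-infection.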

[8] = qHTS assay for measurement of the activity of small molecule inhibitors on Zika virus induced Caspase-3 activity in human astrocytoma cells (AID 1224859; active = well fitted inhibition curve with a large enough effect;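 also: plate controls were ZIKV-infected untreated cells for no effect and uninfected cells for full effect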); settings: SNB-19 ZIKV-induced caspase-3/7, luminescence, 6 h; series mostly up to 45.7 µM
In short: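 A cell-based luminescent caspase-3/7 assay used SNB-19 cells infected with ZIKV (2 FFU/cell) for 6 h following 1 h compound pretreatment.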
For efficacy in this document: 0% is about no effect.

Nc1ccc(N)cc1
inactive: efficacy [1] 15.4% | outcome [2] | outcome [3] | outcome [4] | outcome [5] | outcome [6] | Potency [7] | outcome [8]

CC(C)=C[C@@H]1[C@@H](C(=O)OCc2coc(Cc3ccccc3)c2)C1(C)C
inactive: efficacy [1] 20% | outcome [2] | outcome [3] | outcome [4] | outcome [5] | outcome [6] | Potency [7] | outcome [8]

COP(=O)(OC)OC=C(Cl)Cl
inactive: efficacy [1] 29.4% | outcome [2] | outcome [3] | outcome [4] | outcome [5] | outcome [6] | Potency [7] | outcome [8]

Cc1ncc2n1-c1ccc(Cl)cc1C(c1ccccc1F)=NC2
inactive: efficacy [1] -12% | outcome [2] | outcome [3] | outcome [4] | outcome [5] | outcome [6] | outcome [8]

O=C(CCCCl)c1ccc(F)cc1
inactive: efficacy [1] 36.2% | outcome [2] | outcome [3] | outcome [4] | outcome [5] | outcome [6] | outcome [8]

O=c1[nH]c2cc(Cl)ccc2n1C1CCNCC1
inactive: efficacy [1] 11.1% | outcome [2] | outcome [3] | outcome [4] | outcome [5] | outcome [6] | outcome [8]

CCOC(=O)c1ncn2c1CN(C)C(=O)c1c(I)cccc1-2
inactive: efficacy [1] 19.2% | outcome [2] | outcome [3] | outcome [4] | outcome [5] | outcome [6] | Potency [7] | outcome [8]

C[C@H]1C(=O)O[C@@H]2CCN3CC=C(COC(=O)[C@](C)(O)[C@]1(C)O)[C@H]23
inactive: efficacy [1] 7.51% | outcome [2] | outcome [3] | outcome [4] | outcome [5] | outcome [6] | Potency [7] | outcome [8]

CNC(C)Cc1ccccc1OC (stereo not drawn)
inactive: efficacy [1] -13.2% | outcome [2] | outcome [3] | outcome [4] | outcome [5] | outcome [6] | outcome [8]
